Measured values as given in PubChem BioAssay (NCATS).
Several values for one entry are separate records, joined by “and”; a condition that tells them apart may be missing. Identical values can stand only once. Results filed as inconclusive are left out. Activity calls are given as the source filed them. Unless noted, calls come from the whole dose curve; as a rule, active = well fitted curve in the direction sought with a large enough effect; inconclusive = small, poorly fitted or top-dose-only effect, or another doubt; inactive = no such curve, though single readings can be large; an effect the other way counts as inactive or inconclusive. Peptide text beside a SMILES is read from it.

Columns and labels:
CAOV3 = assay: Primary qHTS to identify gynecologic anti-cancer compounds using libraries of approved drugs and bioactive compounds (AID 1345084); details: Gynecologic cancer cell panel viability, ATPlite luminescence, 48 h; series mostly up to 57.5 µM; note: % is set by controls: 0 for no effect and ±100 for the full control effect; nearly all actives have a fitted effect of over 55% in size
Procedure, shortened: (§1)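 Cells, 1,000 per well, were allowed to settle for 16 h at 37 C before compound addition. Five concentrations were tested for 48 h, and viability was read by ATPlite luminescence after 15 min at room temperature.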

CASKI = assay: as above; details: Gynecologic cancer cell panel viability, ATPlite luminescence, 48 h; series mostly up to 57.5 µM
Procedure, shortened: as §1

Es-2 = assay: as above; details: Gynecologic cancer cell panel viability, ATPlite luminescence, 48 h; series mostly up to 57.5 µM
Procedure, shortened: as §1

HeLa = assay: as above; details: Gynecologic cancer cell panel viability, ATPlite luminescence, 48 h; series mostly up to 57.5 µM
Procedure, shortened: as §1

Hek293T = assay: as above; details: Gynecologic cancer cell panel viability, ATPlite luminescence, 48 h, control line for the selectivity index; series mostly up to 57.5 µM
Procedure, shortened: as §1

JEG-3 = assay: as above; details: Gynecologic cancer cell panel viability, ATPlite luminescence, 48 h; series mostly up to 57.5 µM
Procedure, shortened: as §1

OV90 = assay: as above; details: Gynecologic cancer cell panel viability, ATPlite luminescence, 48 h; series mostly up to 57.5 µM
Procedure, shortened: as §1

PA-1 = assay: as above; details: Gynecologic cancer cell panel viability, ATPlite luminescence, 48 h; series mostly up to 57.5 µM
Procedure, shortened: as §1

SKOV3 = assay: as above; details: Gynecologic cancer cell panel viability, ATPlite luminescence, 48 h; series mostly up to 57.5 µM
Procedure, shortened: as §1

Tov-21-G = assay: as above; details: Gynecologic cancer cell panel viability, ATPlite luminescence, 48 h; series mostly up to 57.5 µM
Procedure, shortened: as §1

Tov112D = assay: as above; details: Gynecologic cancer cell panel viability, ATPlite luminescence, 48 h; series mostly up to 57.5 µM
Procedure, shortened: as §1

[1] = Drug repurposing screens with cells derived from glioblastoma tumor samples (AID 1345199); details: GBM patient neurospheres viability, ATP luminescence, 48 h; note: nearly all actives have a fitted effect of over 40% in size; note: potency is the fitted concentration of half-maximal effect; for activity, negative = cell killing: % is set by controls: 0 for no effect and ±100 for the full control effect
Procedure, shortened: (§2)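 Primary testing used CD133+ neurospheres from four GBM patients, seven concentrations, 48 h exposure and ATP-based viability; confirmation added three slower-growing patient lines.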

astro = assay: as above; details: viability, ATP luminescence, 48 h; series mostly up to 45.9 µM
Procedure, shortened: as §2

[2] = biological target: Nuclear receptor subfamily 1 group I member 2 (Rattus norvegicus) (UniProt Q9R1A7); assay: qHTS assay for small molecule activators of the rat pregnane X receptor (rPXR) signaling pathway (AID 651751; call rule not given here; note: 0% is about no effect); details: rPXR reporter cells, luciferase (One-Glo), 24 h
[3] = qHTS assay for small molecule activators of the human pregnane X receptor (PXR) signaling pathway (AID 720659; call rule not given here; note: 0% is about no effect)
[4] = at 45.9 µM (top of the series), tumour line B
[5] = at 45.9 µM (top of the series), tumour line D
[6] = at 46 µM (top of the series), tumour line A
[7] = at 46.1 µM (top of the series), tumour line C
[8] = at 20 µM (top of the series), tumour line C
[9] = at 21.2 µM (top of the series), tumour line B
[10] = at 21.2 µM (top of the series), tumour line D

Sequence of Nuclear receptor subfamily 1 group I member 2 (Rattus norvegicus) (Q9R1A7 whole entry, looked up): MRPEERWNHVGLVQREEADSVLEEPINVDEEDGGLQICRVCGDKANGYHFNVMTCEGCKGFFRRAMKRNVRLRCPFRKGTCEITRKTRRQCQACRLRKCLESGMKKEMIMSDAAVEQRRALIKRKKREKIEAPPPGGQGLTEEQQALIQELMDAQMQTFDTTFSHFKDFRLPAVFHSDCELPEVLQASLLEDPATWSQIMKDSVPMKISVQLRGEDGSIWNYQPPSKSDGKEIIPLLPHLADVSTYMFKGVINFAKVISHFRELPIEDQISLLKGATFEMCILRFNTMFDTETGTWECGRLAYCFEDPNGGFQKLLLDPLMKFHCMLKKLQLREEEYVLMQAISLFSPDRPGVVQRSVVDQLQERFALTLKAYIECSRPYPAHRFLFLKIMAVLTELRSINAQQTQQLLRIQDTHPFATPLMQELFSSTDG

CC(S)C(=O)NCC(=O)O (stereo not drawn)
inactive: Potency (CAOV3) | Potency (CASKI) | Potency (Es-2) | Potency (HeLa) | Potency (Hek293T) | Potency (JEG-3) | Potency (OV90) | Potency (PA-1) | Potency (SKOV3) | Potency (Tov-21-G) | Potency (Tov112D) | activity, negative = cell killing [1, 4] -0.523% | activity, negative = cell killing [1, 5] -24.6% | activity, negative = cell killing [1, 6] -28.9% | activity, negative = cell killing [1, 7] -4.37% | Potency (astro)

O=C(OC1C[C@H]2CC[C@@H](C1)[N+]21CCCC1)C(O)(c1ccccc1)c1ccccc1 (stereo partly drawn)
inactive: Potency (CAOV3) | Potency (CASKI) | Potency (Es-2) | Potency (HeLa) | Potency (Hek293T) | Potency (JEG-3) | Potency (OV90) | Potency (PA-1) | Potency (SKOV3) | Potency (Tov-21-G) | Potency (Tov112D) | activity, negative = cell killing [1, 4] -3.76% | activity, negative = cell killing [1, 5] -11.8% | activity, negative = cell killing [1, 7] -2.11% | Potency (astro)

COCCCOc1ccnc(CS(=O)c2nc3ccccc3[nH]2)c1C (stereo not drawn)
active: Potency (astro) 22.4 µM
inactive: Potency (CAOV3) | Potency (CASKI) | Potency (Es-2) | Potency (HeLa) | Potency (Hek293T) | Potency (JEG-3) | Potency (OV90) | Potency (PA-1) | Potency (SKOV3) | Potency (Tov-21-G) | Potency (Tov112D)

COc1ccc(C2(C#N)CCC(C(=O)O)CC2)cc1OC1CCCC1 (stereo not drawn)
inactive: Potency (CAOV3) | Potency (CASKI) | Potency (Es-2) | Potency (HeLa) | Potency (Hek293T) | Potency (JEG-3) | Potency (OV90) | Potency (PA-1) | Potency (SKOV3) | Potency (Tov-21-G) | Potency (Tov112D) | activity, negative = cell killing [1, 4] -12.3% | activity, negative = cell killing [1, 5] -10.6% | activity, negative = cell killing [1, 7] -18.3% | Potency (astro)

Clc1ccc(C(Cn2ccnc2)OCc2ccsc2Cl)c(Cl)c1 (stereo not drawn)
inactive: Potency (CAOV3) | Potency (CASKI) | Potency (Es-2) | Potency (HeLa) | Potency (Hek293T) | Potency (JEG-3) | Potency (OV90) | Potency (PA-1) | Potency (SKOV3) | Potency (Tov-21-G) | Potency (Tov112D)

C=C(c1ccc(C(=O)O)cc1)c1cc2c(cc1C)C(C)(C)CCC2(C)C
inactive: Potency (CAOV3) | Potency (CASKI) | Potency (Es-2) | Potency (HeLa) | Potency (Hek293T) | Potency (JEG-3) | Potency (OV90) | Potency (PA-1) | Potency (SKOV3) | Potency (Tov-21-G) | Potency (Tov112D)

COC(=O)[C@H](Cc1ccccc1)NC(=O)[C@@H](N)CC(=O)O (H-Asp-Phe-OMe)
inactive: Potency (CAOV3) | Potency (CASKI) | Potency (Es-2) | Potency (HeLa) | Potency (Hek293T) | Potency (JEG-3) | Potency (OV90) | Potency (PA-1) | Potency (SKOV3) | Potency (Tov-21-G) | Potency (Tov112D) | activity, negative = cell killing [1, 4] -10.7% and -0.538% | activity, negative = cell killing [1, 5] -6.33% and -21.9% | activity, negative = cell killing [1, 7] -19.7% and -4.06% | Potency (astro) | max response [2] -0.463% and 3.11%

Cc1cc2cc3c(C)cc(=O)oc3c(C)c2o1
inactive: Potency (CAOV3) | Potency (CASKI) | Potency (Es-2) | Potency (HeLa) | Potency (Hek293T) | Potency (JEG-3) | Potency (OV90) | Potency (PA-1) | Potency (SKOV3) | Potency (Tov-21-G) | Potency (Tov112D) | activity, negative = cell killing [1, 8] -6.21% | activity, negative = cell killing [1, 9] -13.8% | activity, negative = cell killing [1, 10] -30.4% | Potency (astro)

CNC[C@H](O)c1ccc(O)c(O)c1
inactive: Potency (CAOV3) | Potency (CASKI) | Potency (Es-2) | Potency (HeLa) | Potency (Hek293T) | Potency (JEG-3) | Potency (OV90) | Potency (PA-1) | Potency (SKOV3) | Potency (Tov-21-G) | Potency (Tov112D) | Potency (astro) | max response [2] 0.58% | outcome [3]

O=C(NC(Cc1cc(=O)[nH]c2ccccc12)C(=O)O)c1ccc(Cl)cc1 (stereo not drawn)
inactive: Potency (CAOV3) | Potency (CASKI) | Potency (Es-2) | Potency (HeLa) | Potency (Hek293T) | Potency (JEG-3) | Potency (OV90) | Potency (PA-1) | Potency (SKOV3) | Potency (Tov-21-G) | Potency (Tov112D) | activity, negative = cell killing [1, 4] -5.33% | activity, negative = cell killing [1, 5] 4.89% | activity, negative = cell killing [1, 6] -9.81% | activity, negative = cell killing [1, 7] -15.5% | Potency (astro)

Clc1ccc(C(Cn2ccnc2)OCc2c(Cl)cccc2Cl)c(Cl)c1 (stereo not drawn)
inactive: Potency (CAOV3) | Potency (CASKI) | Potency (Es-2) | Potency (HeLa) | Potency (Hek293T) | Potency (JEG-3) | Potency (OV90) | Potency (PA-1) | Potency (SKOV3) | Potency (Tov-21-G) | Potency (Tov112D) | activity, negative = cell killing [1, 8] -9.14%
active: Potency ([1]; tumour line A) 7.94 µM | Potency ([1]; tumour line D) 7.08 µM

O=C(NCCO[N+](=O)[O-])c1cccnc1
inactive: Potency (CAOV3) | Potency (CASKI) | Potency (Es-2) | Potency (HeLa) | Potency (Hek293T) | Potency (JEG-3) | Potency (OV90) | Potency (PA-1) | Potency (SKOV3) | Potency (Tov-21-G) | Potency (Tov112D) | activity, negative = cell killing [1, 4] -0.47% | activity, negative = cell killing [1, 5] -18.1% | activity, negative = cell killing [1, 7] -10.1% | Potency (astro)

NS(=O)(=O)c1cc(C(=O)O)c(NCc2ccco2)cc1Cl
inactive: Potency (CAOV3) | Potency (CASKI) | Potency (Es-2) | Potency (HeLa) | Potency (Hek293T) | Potency (JEG-3) | Potency (OV90) | Potency (PA-1) | Potency (SKOV3) | Potency (Tov-21-G) | Potency (Tov112D) | activity, negative = cell killing [1, 4] -8.22% | activity, negative = cell killing [1, 5] -18.4% | activity, negative = cell killing [1, 7] 5.25% | Potency (astro) | max response [2] 7.06% and 0.0174% | outcome [3]

COc1cc(OC)c(C(=O)CCCN2CCCC2)c(OC)c1
inactive: Potency (CAOV3) | Potency (CASKI) | Potency (Es-2) | Potency (HeLa) | Potency (Hek293T) | Potency (JEG-3) | Potency (OV90) | Potency (PA-1) | Potency (SKOV3) | Potency (Tov-21-G) | Potency (Tov112D) | activity, negative = cell killing [1, 8] 0.201% | activity, negative = cell killing [1, 9] -11.8% | activity, negative = cell killing [1, 10] -17.1% | activity, negative = cell killing ([1]; at 21.3 µM (top of the series), tumour line A) -24.2% | Potency (astro)
